Only some compounds are listed: those with a hit (about 6.2% of all), similar ones and a draw of the others.
Marburg entry inh – inhibitors of Marburg virus binding or cell entry; Marburg virus pseudotyped entry inhibition, cell reporter; Potency, µM (doses to about 37.8 µM), for inactives: top-dose activity change, negative = inhibition, usual class: inhibitors; 1.8% of 300,000 active; AID 540276; calls by dose curve; tested in HEK293 cells; also: potency is read from the fitted curve at half-maximal effect
HCMV antiviral – inhibitors of human cytomegalovirus. 4.5% of 410,000 active. HFF cells, HCMV-luciferase reporter, 72 h; active compounds read low. activity change, negative = inhibition, % at 57.5 µM; in the data active = activity change below about -60%; inconclusive = no clear call, values can overlap the other calls; inactive = above about -39%
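HFF cells seeded 16 h at 37C, treated with compounds, infected with luciferase-reporter HCMV at MOI 1 PFU/cell; luciferase read at 72 h post infection, normalized to buffer-only and Salinomycin controls.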
FMDV antiviral – antivirals against foot and mouth disease virus. 1.2% of 410,000 active. FMDV antiviral cell-based qHTS. Potency, µM (highest dose often 57.9 µM), without a hit: top-dose activity change, negative = inhibition, usual class: inhibitors. AID 1159524; calls by dose curve; tested in HEK293T cells; also: read-out not given here; potency is read from the fitted curve at half-maximal effect; nearly all actives have a fitted effect of over 45% in size
Lassa entry inh – blocks Lassa virus binding to or entry into cells; Lassa virus pseudotype entry inhibition, cell reporter; Potency, µM (top dose mostly 37.9 µM), inactives show top-dose activity change, negative = inhibition, usual class: inhibitors; 1.2% of 300,000 active; AID 540256; calls by dose curve; tested in HEK293 cells; also: potency is read from the fitted curve at half-maximal effect; nearly all actives have a fitted effect of over 50% in size
Active calls of the source: *; [ ] = another dose, or the depositor's remark. % is scaled to controls: 0 for no effect and ±100 for the full control effect.

How did CCSc1ccccc1C(=O)N1CCN(c2ccccc2F)CC1 do in these assays?
Marburg entry inh: -21%; HCMV antiviral: -103*; FMDV antiviral: 4%; Lassa entry inh: 3%

Results for COc1cc(NC(=S)NC(=O)CCc2ccccc2)cc(OC)c1 ?
Marburg entry inh: 23%; HCMV antiviral: -84*; FMDV antiviral: 3%; Lassa entry inh: -14%

How did CCSc1cc(N2CCCC2)nc(-c2cccc(C)c2)n1 do in these assays?
Marburg entry inh: inconclusive; HCMV antiviral: -62*; FMDV antiviral: -9%; Lassa entry inh: inconclusive

What do the screens show for `COCCCNC(=O)c1ccc2c(c1)N(Cc1ccccc1)C(=O)c1ccccc1S2`?
HCMV antiviral: -6; FMDV antiviral: -12%; Lassa entry inh: -5%[46.1 µM]

How did CC1CCN(C(=O)c2cnn(-c3cccc(Cl)c3)c2C2CCN(C(=O)OC(C)(C)C)CC2)CC1 do in these assays?
HCMV antiviral: 2; FMDV antiviral: -12%; Lassa entry inh: inconclusive

How did CC(=O)Nc1ccc(NC(=O)C(C)OC(=O)c2ccc(-n3cnnn3)cc2)cc1 (stereo not given) do in these assays?
Marburg entry inh: -16%; HCMV antiviral: -27; FMDV antiviral: -15%; Lassa entry inh: 12%

How did O=[N+]([O-])c1ccc(Oc2cccc3cccnc23)c([N+](=O)[O-])c1 do in these assays?
Marburg entry inh: inconclusive; HCMV antiviral: -69*; FMDV antiviral: inconclusive; Lassa entry inh: inconclusive

Results for Cc1sc2ncnc(N3CCC(C(=O)Nc4cc(Cl)ccc4Cl)CC3)c2c1C ?
Marburg entry inh: 1%; HCMV antiviral: -20; FMDV antiviral: -20%; Lassa entry inh: -8%

Results for Cn1c(Nc2ccccc2)nc2cnc(Nc3cccc(Cl)c3)cc21 ?
HCMV antiviral: -7

What do the screens show for `O=C(NC1CCCCCCC1)c1cc(F)c(F)cc1Cl`?
HCMV antiviral: -61*; FMDV antiviral: 43%

How did COC(=O)C1=C(C)N(CCC(C)O)C(=O)N(C(C)=O)C1c1ccccc1 (stereo not given) do in these assays?
Marburg entry inh: 5%[14.2 µM]; Lassa entry inh: inconclusive

What do the screens show for `O=C1NC(=S)NC(=O)C1=Cc1cccc2cc3ccccc3cc12`?
HCMV antiviral: -94*; FMDV antiviral: 10µM*

How did Cc1ccc(CS(=O)(=O)c2ncc(Cl)c(C(=O)Nc3nnc(C(C)C)s3)n2)cc1 do in these assays?
Marburg entry inh: inconclusive; HCMV antiviral: -98*; FMDV antiviral: 11µM*; Lassa entry inh: inconclusive

What do the screens show for `O=C(Nc1ccc(Cl)cc1)C(NS(=O)(=O)c1cccs1)c1ccccc1` (stereo not given)?
Marburg entry inh: -24%[46.1 µM]; HCMV antiviral: -4; FMDV antiviral: 0%; Lassa entry inh: inconclusive

How did C=CCOc1c(Br)cc(CNc2ccc(NC(=O)C(C)C)c(OC)c2)cc1OC do in these assays?
Marburg entry inh: inconclusive; HCMV antiviral: -98*; FMDV antiviral: inconclusive; Lassa entry inh: inconclusive

Results for Cc1ccc(NS(=O)(=O)c2cc(C(=O)NCCSc3ccc(C)cc3)ccc2C)cc1 ?
Marburg entry inh: inconclusive; HCMV antiviral: -98*; Lassa entry inh: inconclusive

How did Cc1ccc(/C=N/Nc2nc(C(C)(C)C)cs2)o1 do in these assays?
Marburg entry inh: -19%; HCMV antiviral: 0; FMDV antiviral: 13%; Lassa entry inh: 0%

How did CCOc1cc(/C=N/NC(=O)N/N=C/c2ccc(O)c(OCC)c2)ccc1O do in these assays?
Marburg entry inh: 7.1µM*; HCMV antiviral: 25; FMDV antiviral: -27%; Lassa entry inh: inconclusive

Results for O=C(CSc1nnc2c(n1)[nH]c1ccc(F)cc12)Nc1ccccc1F ?
Marburg entry inh: 22%[46.1 µM]; HCMV antiviral: -27; FMDV antiviral: -18%; Lassa entry inh: inconclusive

What do the screens show for `Cc1cccc(C)c1N=CN1c2ccccc2-n2cccc2C1CCc1ccccc1` (stereo not given)?
HCMV antiviral: 4

Results for Cc1ccc(C(C)C)c(OCC(=O)Nc2ccc(O)c(-c3nc4cc(Cl)ccc4o3)c2)c1 ?
HCMV antiviral: inconclusive; FMDV antiviral: 4%; Lassa entry inh: -5%[46.1 µM]

What do the screens show for `C=CCNCCCCOc1cccc(Br)c1`?
Marburg entry inh: 13µM*; HCMV antiviral: 31; FMDV antiviral: -11%; Lassa entry inh: -2%
